Assay results from PubChem BioAssay AID1456 (Vanderbilt High Throughput Screening Facility, 2008).
Hit rate of the full screen: of about 190,000 compounds, about 4,100 (2.2%) were called active.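 Rule for the calls: active = thallium flux slope and its plate-corrected score both differing from the plate sample mean at a set confidence after two filtering rounds, in either direction; inactive = the rest.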 The sample as a whole holds a higher share of actives than the screen did.

Each molecule was assayed against Solute carrier family 12 member 5 (Homo sapiens) (UniProt Q9H2X9) (assay: modulation of human KCC2 ion transport – cell-based, HEK293 KCC2, FluoZin-2 fluorescence, MLSMR, primary screen (AID 1456;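 note: slope of fluorescence scaled to starting intensity during 10 to 20 s after thallium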)). Details: KCC2 cells, thallium flux FluoZin-2 fluorescence; at 10 µM.
Sequence of Solute carrier family 12 member 5 (Homo sapiens) (Q9H2X9 whole entry, looked up): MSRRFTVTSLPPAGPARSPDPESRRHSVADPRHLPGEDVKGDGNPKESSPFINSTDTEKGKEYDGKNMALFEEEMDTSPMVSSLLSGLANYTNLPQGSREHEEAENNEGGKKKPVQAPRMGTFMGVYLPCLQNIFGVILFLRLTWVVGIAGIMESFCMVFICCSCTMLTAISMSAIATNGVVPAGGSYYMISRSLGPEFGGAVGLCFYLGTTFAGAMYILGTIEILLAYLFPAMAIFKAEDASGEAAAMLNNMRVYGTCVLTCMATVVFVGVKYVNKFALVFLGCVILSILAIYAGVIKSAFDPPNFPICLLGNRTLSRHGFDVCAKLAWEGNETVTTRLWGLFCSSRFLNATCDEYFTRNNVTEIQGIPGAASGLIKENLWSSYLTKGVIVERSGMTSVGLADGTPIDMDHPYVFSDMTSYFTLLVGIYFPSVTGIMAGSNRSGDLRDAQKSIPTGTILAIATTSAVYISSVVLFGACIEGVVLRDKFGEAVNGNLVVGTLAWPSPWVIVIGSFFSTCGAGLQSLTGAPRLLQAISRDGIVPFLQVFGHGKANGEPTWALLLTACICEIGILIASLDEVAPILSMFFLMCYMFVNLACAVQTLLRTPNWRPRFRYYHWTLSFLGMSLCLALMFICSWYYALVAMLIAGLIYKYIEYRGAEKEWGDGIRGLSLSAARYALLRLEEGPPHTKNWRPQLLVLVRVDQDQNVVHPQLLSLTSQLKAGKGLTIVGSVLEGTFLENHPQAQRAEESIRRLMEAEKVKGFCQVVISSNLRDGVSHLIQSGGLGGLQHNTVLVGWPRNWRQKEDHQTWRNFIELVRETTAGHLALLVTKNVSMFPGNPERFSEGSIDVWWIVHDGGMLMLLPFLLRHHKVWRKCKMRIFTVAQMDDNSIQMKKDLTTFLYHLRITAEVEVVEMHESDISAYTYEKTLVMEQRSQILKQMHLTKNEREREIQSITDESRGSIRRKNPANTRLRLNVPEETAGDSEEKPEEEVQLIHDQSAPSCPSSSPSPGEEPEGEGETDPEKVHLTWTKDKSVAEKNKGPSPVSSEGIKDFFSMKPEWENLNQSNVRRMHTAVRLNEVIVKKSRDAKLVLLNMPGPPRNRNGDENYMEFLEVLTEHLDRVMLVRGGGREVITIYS

B-score of Tl+ flux slope (higher = more flux/activation; lower = inhibition), inactive:
O=C(Nc1nnc(CCN2CCCCC2)s1)c1cccc(Cl)c1 0.116, CC(C)Oc1ccc(Cc2n[nH]c(=S)n2Cc2ccccc2)cc1Cl 0.809, COc1cc(/C=C2/C(=O)ON=C2C)ccc1OCc1cccc(F)c1 0.0292, CN(C)S(=O)(=O)c1ccc(C(=O)NCC(C)(C)N2CCOCC2)cc1 -0.162, O=C1CSC(=S)N1/N=C/c1ccc(O)c([N+](=O)[O-])c1 0.571, O=C(NN=C1CCC(=NNC(=O)c2cccnc2)CC1)c1cccnc1 0.0392, Cc1ccc(-c2n[nH]c(=S)n2/N=C/c2cc3c(cc2[N+](=O)[O-])OCO3)cc1 0.106, COc1ccc(Cl)cc1NC(=O)CCN1CCOCC1 -0.478, CCn1c(SCC(=O)N/N=C/c2ccncc2)nc2ccccc21 -0.7, CC1(C)Cc2ccccc2-c2nnc(-c3cccc(O)c3)n21 -0.616, Cc1nc(COc2cccc(Cl)c2)sc1C(=O)/C=C/N(C)C -0.976, CCOC(=O)c1cn(CC)c2cc(F)c(F)cc2c1=O -0.139, CC(=O)Nc1cccc(NC(=O)c2c(-c3ccccc3)noc2C)c1 -0.00829, OC(c1ccccc1)C(CN1CCOCC1)c1ccccc1 (stereo not drawn) 0.0146, O=C(CCc1ccccc1)NNC(=O)c1ccc(Br)cc1 -1.74, COc1ccc(-c2nn(C)c(=O)c3ccccc23)cc1CNC(=O)C1CCCCC1 -0.0309, CCN(CC)C(=O)CS(=O)CC(=O)Nc1cc(OCCOC)c(Cl)cc1Cl (stereo not drawn) -0.00564, CCN(CCNC(=O)C1=C(C)C(=O)OC12CCC(C)CC2)c1ccccc1 (stereo not drawn) 0.78, O=C(Cn1nnc(N2CCCCC2)n1)c1ccc(Cl)c(Cl)c1 -0.13, COc1ccc(C(=O)NNC(=S)NC(=O)c2ccccc2[N+](=O)[O-])cc1 1.61, CCn1c(SCC(=O)Nc2sc(C)c(C)c2C#N)nnc1C1CC1 0.253, Cc1cc(C(=O)CSc2nc(N)cc(=O)[nH]2)c(C)n1Cc1ccco1 -0.287, COc1ccc(N2CCC(CNC(=S)Nc3c(C)cccc3C)C2)cc1 (stereo not drawn) -0.00939, O=C(Nn1c(SCc2ccc([N+](=O)[O-])cc2)nc2ccccc2c1=O)c1ccc(F)cc1 0.0971, COC(=O)C1=C(C)NC(=O)/C1=C/c1ccc(CNS(=O)(=O)c2ccc(C)cc2)o1 -0.17, CC(C)c1cc(CN2CCOCC2)cc(C(C)C)c1O -0.911, COC(=O)CNc1nc(Cl)nc(N2CCC(C)CC2)n1 0.436, Cc1cccc(C)c1NC(=O)CSc1nnc(-c2ccccc2)n1Cc1ccc2c(c1)OCO2 -0.0425, Cc1ccc(-c2nc(C#N)c(NCCCn3ccnc3)o2)cc1 -0.3, O=C(c1ccc(OC2CCN(C(=O)c3cccnc3)CC2)cc1)N1CCCCCC1 0.182, O=C(Nc1cc(Cl)cc(Cl)c1)C(NCCCO)c1ccccc1 (stereo not drawn) -0.607, CC(=O)NC(CC(=O)Nc1nccs1)c1ccccc1 (stereo not drawn) 0.0448, O=C(NCc1cccnc1)c1nc(-c2cccs2)no1 0.407, N/C(=N\OC(=O)Nc1ccccc1)c1ccno1 0.175, CC(C)(C)NC(=O)NC(=O)COC(=O)Cc1ccc(Cl)cc1Cl 0.383, COCCCNC(=S)NC(=O)c1ccccc1 1.23, CSC1=N/C(=C\c2ccc3c(c2)OCO3)C(=O)S1 -0.302, Nc1nc(Sc2ncccc2[N+](=O)[O-])n[nH]1 -0.977, S=c1[nH]nc(NCCc2ccccc2)s1 -1.55, O=c1[nH]nc(CSCc2ccccc2Cl)[nH]1 1.48, C/C(Cc1ccccc1)=N\NC(=O)CNC(=O)c1ccccc1Cl -0.103, Cc1cccc(OCc2ccc(C(=O)Nc3ccc(F)cc3)cc2)c1 0.491, Cc1ccc(OC(=O)c2cc3ccccc3o2)cc1 0.278, CCc1nc2sc3c(Cl)ncnc3c2c2c1CCCC2 1.2, Oc1ccc(N=Nc2nccs2)c(O)c1 0.824, Cc1cccc(-n2cnc(C(=O)NNC(=S)Nc3ccccc3)c2)n1 -1.44, COC(=O)CSc1ncnc2c1cnn2-c1ccc(C)cc1C 0.528, O=C(Nc1ccccc1)c1ccc2c(c1)OCO2 1.15, CCN(CC)CCn1c(=S)[nH]c2ncccc2c1=O 0.847, COc1ccc(NS(=O)(=O)c2ccc(N3CCOCC3)c(NC(=O)c3ccccc3Br)c2)cc1 -1.53, Cc1cc2c(=O)n(C)c(SCC(=O)c3cc4ccccc4o3)nc2s1 0.288, O=C1/C(=C/c2ccc3c(c2)OCO3)CCC/C1=C\c1ccc2c(c1)OCO2 0.12, CC1CCN(c2c(NCc3ccc(C(=O)NCc4ccccc4)cc3)c(=O)c2=O)CC1 -1.1, Cc1ccc(N(C(=O)c2sc(C)nc2C)C(C(=O)NC(C)(C)C)c2ccncc2)cc1 (stereo not drawn) 0.0067, CC1=CC(C)(C)NC(=S)N1NC(=O)c1ccccc1Cl 1.28, COC(=O)c1ccc(S(=O)(=O)NCc2ccccc2)n1C -0.343, O=C(Nc1ccccc1)C1CC(=O)n2c(nc3ccccc32)N1 (stereo not drawn) 0.778, CC(C)Cc1nnc(NC(=O)CCC(=O)Nc2ccc3cn[nH]c3c2)s1 0.683, CCC(C)NC(=O)CN(C1CCCCC1)S(C)(=O)=O (stereo not drawn) 0.0328, O=C(Cc1c(F)cccc1Cl)Nc1ncc([N+](=O)[O-])s1 -1.12, c1ccc(-c2nnc(SCc3nc4ccccc4[nH]3)o2)cc1 -1.33, COc1ccc(-n2c(C)nc3c(cnn3-c3ccccc3)c2=O)cc1 -0.335, CSc1nc2sc3c(c2c(=O)[nH]1)CCc1ccccc1-3 0.526, Cc1ccc(C(=O)N/C(=C\c2ccco2)C(=O)NC2CCS(=O)(=O)C2)cc1 (stereo not drawn) -1.21, COc1ccc(/C=C(/CC(=O)Nc2ccc(C)cc2)c2nc3ccccc3s2)cc1 -0.666, CCCCN1CCNC1=S -0.472, COc1cc(C(=O)Nc2nccs2)cc(OC)c1OC 0.128, N#C/C(=C\N1CCOCC1)S(=O)(=O)c1ccc(Cl)cc1 -0.211, C/C(=N/NC(=O)CN1CCN(S(=O)(=O)c2ccc(Br)cc2)CC1)c1ccncc1 0.498, COc1ccc(Cl)cc1CSc1ncn[nH]1 -1.03, CCOc1ccc(NC(=O)CN(C)CC(=O)NC(C)c2ccccc2)cc1OCC (stereo not drawn) -0.692, CC(=O)NC(=S)Nc1ccc(NC(=O)c2cccnc2)cc1 1.03, CCOC(=O)c1cn[nH]c1NC(=S)Nc1ccccc1 0.559, Cc1ccccc1-c1nc(C#N)c(NCc2ccco2)o1 -0.237, CCOc1ccc2[nH]c(=O)c(CN(Cc3nnnn3Cc3ccccc3)CC3CCCO3)cc2c1 (stereo not drawn) 0.154, COC(=O)c1cc2c(N)c(C(=O)c3ccc(Cl)cc3)sc2nc1C(OC)OC 0.11, COc1ccc(C2/C=C\CN(CC(C)C)CC(=O)N2Cc2ccc(F)cc2)cc1 (stereo not drawn) -1.57, Nc1nnn(CC(=O)N/N=C/c2ccc(O)cc2)n1 0.292, O=C(Nc1ccc(Cl)cc1)Nc1ccc(C(=O)N2CCOCC2)cc1 0.868

B-score of Tl+ flux slope (higher = more flux/activation; lower = inhibition), active:
Fc1ccc(COc2cccc(-c3n[nH]c(=S)o3)c2)cc1 69.9, Cc1oc2nc(SCC(=O)Nc3ccc(S(N)(=O)=O)cc3)nc(NC(=O)c3ccccc3)c2c1C 6.29, Cc1ccc(OCC(=O)N2CCN(C(=O)c3cccnc3)CC2)cc1 2.71, COC(=O)c1sccc1NC(=O)CSc1ccccc1NS(=O)(=O)c1cc(Cl)ccc1Cl 18.4, O=C(COC(=O)c1ccc(Oc2ccccc2)cc1)Nc1nnc(-c2ccccc2)o1 42.1, CCn1c(O)c(N=NC2=NC(=O)CS2)c2cc(C)ccc21 8.24, N#Cc1nc(COc2ccc(-c3ccccc3)cc2)oc1NCc1cccnc1 -4.77, Cc1ccc(C)c(NC(=S)NNC(=O)c2csc(C)c2)c1 6.59, Cc1cccc(-n2c(SCC(N)=O)nc3c(c2=O)C2(CCCCC2)Cc2ccccc2-3)c1 4.92, CC[C@@H](C)[C@@H](C(=O)N1CCN(C(=O)OC(C)(C)C)CC1)n1cc(CCC(=O)O)nn1 3.74, CCc1ccc(Nc2nnc(SCC(=O)c3ccc4c(c3)NC(=O)CO4)s2)cc1 -5.32, CC(C)C1Nc2c(C(=O)O)cccc2C(Nc2ccccc2C(=O)O)C1(C)C (stereo not drawn) -7.13, O=C(O)CS/C(=C\c1ccc(F)cc1)c1nc2ccccc2s1 -7.14, COc1cccc(CNC(=O)Cc2csc(Nc3nc(=S)[nH]c4ccccc34)n2)c1 16.7, c1ccc(-c2nnc3n2NC(c2ccc4c(c2)OCO4)S3)cc1 (stereo not drawn) 17.9, S=c1ccc2ccccc2[nH]1 29.1, O=C1c2ccccc2NC(c2ccc(-c3cccc(Cl)c3)o2)N1O (stereo not drawn) 35, COc1ccc(NC(=O)c2ccccc2[N+](=O)[O-])cc1OC 4.22, O=C(Nc1ccc2oc(-c3ccccc3F)nc2c1)c1ccco1 -4.45
